The record followed here is the OligoGym collection.
Note: reference of the scale not given here.

In one experiment the target is C19orf48. Kind of experiment: pooled miR-30 sensor sort-seq; sequence = guide strand. Particulars: shRNA.
Take AAGTCCTTGTGCACTGGGTTGG: the sensor-assay potency score (higher = more potent) is -0.738.
Consider TCCTTGTGCACTGGGTTGGGTC, for which the sensor-assay potency score (higher = more potent) is -1.63.
In the case of TTCTGGCCTGCTTCACCCCTGG, the sensor-assay potency score (higher = more potent) was -0.772.
Same read-out and setting: as for TTGTGCACTGGGTTGGGTCCCA, the figure is -0.4; as for ATAGGCCTGGTCACAATAGGGA, -0.793.

Another experiment concerns the target C19orf61. The description is as above. Particulars: shRNA.
In turn, TTGGCTGACAACAATGACATGA had a sensor-assay potency score (higher = more potent) of 0.194.
Consider TTCTGCATGACGGAAGTGCTTG, for which the sensor-assay potency score (higher = more potent) is -0.495.
For TTCTTCTCGGTGAGGATCGTGT, the sensor-assay potency score (higher = more potent) was -0.682.
The same measure, in the same setting: as for TCTGCTGTCTGCAGGAACCTGT, the figure is -0.731.
Turning to TTGCATTGTAACATGGACAGAG, the sensor-assay potency score (higher = more potent) amounted to 0.588.
TCATCCACCAACTTGATGCTGT registered a sensor-assay potency score (higher = more potent) of 0.069.
Still for that read-out and setting: as for TAAGTTGACCTCAGAGTCCAGG, the figure is -0.418.
On the same count and under the same terms, as for TAAAGAGCTCTCCAGACCCTGC, the figure is -0.972.
Turning to TTCTCGGTGAGGATCGTGTGTG, the sensor-assay potency score (higher = more potent) was -0.797.
As to TTGACCGCTCTGCTGGAGGTTT, the sensor-assay potency score (higher = more potent) was -0.879.
The same measure, in the same setting: then TTGGGTAATAAAGAAGTCGATG, with -0.372; and TTTGCGGTCATTATTGATGAGA, with -1.14.

In a further experiment the target is C1GALT1C1. Described as above. The settings on record: shRNA.
TTTGGTATTAAATACATCTTTT: the sensor-assay potency score (higher = more potent) was -0.97.
On the same count and under the same terms, then TTATCTTCAGATATCTTCCAAA, with -0.897.
On the same count and under the same terms, as for TTTATCTTCAGATATCTTCCAA, the figure is 0.63; as for TAAGTCTTTTCATTGATTCTAC, -0.486; as for ATAATGACAACACACGTCCTAT, -0.903.
Same read-out and setting: as for TTTTCAATGATAGCAAACGTAG, the figure is -1.07.
For TTAATTGACTCAAACACTTTAA, the sensor-assay potency score (higher = more potent) was -1.19.
On the same count and under the same terms, as for TTTTCATTGATTCTACACTTAA, the figure is -1.52; as for TACATCATCACATGCATCTGAT, -0.0617; as for TATCTGAACAACAGCCTTCTAC, -0.664.
Same read-out and setting: as for TTTGTTAGGAGCTTGTAGGTGA, the figure is 0.841; as for TATCTTCTTTGTTAGGAGCTTG, -0.577.

For another experiment, the target named is C1QL1. Described as above. The settings on record: shRNA.
As to TATAACTTTGGTCAGACGGGGC, the sensor-assay potency score (higher = more potent) is -0.517.
For TGCAGGATCACGCTGTTGCTGG, the sensor-assay potency score (higher = more potent) was -1.19.
The same measure, in the same setting: as for TCCAGGTGCAGGATCACGCTGT, the figure is -0.765.
Take TTGAGTACCTCGTAACCCTCGT: the sensor-assay potency score (higher = more potent) was -0.551.
TATTTGTTGCTGTTGCCGCCGT: the sensor-assay potency score (higher = more potent) was -0.708.
With TAGGTGAAAAAGTAGGTGCCGG, the sensor-assay potency score (higher = more potent) is -0.205.
For the sequence TAGTTGTTGCCTAGGTTGGTGA, the sensor-assay potency score (higher = more potent) is -1.01.
In the case of TTTGTTGCTGTTGCCGCCGTGT, the sensor-assay potency score (higher = more potent) was -0.647.
As to TAGGGGTCGCACACCATGCGGC, the sensor-assay potency score (higher = more potent) is -0.617.
Still for that read-out and setting: as for TTTGCCTCCATCCAGCTTGATG, the figure is -1.62.
For TCAAACTTGAGTACCTCGTAAC, the sensor-assay potency score (higher = more potent) was -0.701.
